AMA1-RON2 inh = inhibitors of Plasmodium falciparum AMA1-RON2 interaction | 360,000 tested, 0.2% active | AID 720542 | AlphaScreen AMA1-biotinylated RON2 peptide binding | Potency, µM (titrated, usually from 58.2 µM), usual class: inhibitors; further: nearly all actives have a fitted effect of over 45% in size
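AMA1 (3D7) with his tag at 25 nM final met compounds first, then biotinylated RON2 peptide at 25 nM; detection used donor plus acceptor beads, 10 µg/mL apiece, read by AlphaScreen after 30 min at room temperature.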
NS1 inh = inhibitors of influenza NS1 protein function; Potency, µM (highest dose often 46.1 µM); 270,000 tested, 0.4% active; AID 2326; calls by dose curve; further: actives are rising curves; nearly all actives have a fitted effect of over 50% in size
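Compounds were scored for reversing the slow growth caused by influenza A NS1 in S. cerevisiae, measured by optical density at 600 nm. Assay medium contained 2% galactose at pH 6.0; NS1-free yeast of the same strain were the positive control.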
Pf growth 48h = inhibits P. falciparum growth in the first generation, 48 h | P. falciparum luciferase growth in erythrocytes, 48 h | Potency, µM (series often up to 28.7 µM), hits mostly inhibitors | 310,000 tested, 5.9% active
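Cell-based growth assay: transgenic P. falciparum expressing firefly luciferase, cultured in red cells within RPMI 1640 containing 0.5% w/v Albumax, 24 mM bicarbonate and gentamycin. A drop in luciferase activity indicates inhibition.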
Pf growth 96h = P. falciparum growth inhibition at 96 hour, primary screen for plastid delayed-death inhibitors; AID 504834; 320,000 tested, 6.9% active; P. falciparum luciferase reporter growth, 96 h; Potency, µM (series often up to 28.7 µM), usual class: inhibitors
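Compounds incubated with erythrocytes infected by luciferase-expressing P. falciparum (2% hematocrit, 0.05% parasitemia final) for 96 hours, 37 C in 5% CO2. Growth inhibition scored as decreased luciferase luminescence.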
Sm TGR block = blocks Schistosoma mansoni thioredoxin glutathione reductase; Q962Y6; 360,000 tested, 3% active; AID 485364; Potency, µM (series often up to 114 µM), most hits filed as inhibitors; purified TGR, DTNB reduction, TNB absorbance 405 nm; further: nearly all actives have a fitted effect of over 60% in size
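First, TGR (20 nM dispensed) and NADPH were mixed with compound. Second, a 15 min room-temperature incubation followed. Third, further NADPH and then DTNB were added to start the reaction. Finally, TNB absorbance was monitored kinetically.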
A number is an active result. An excerpt weighted towards active compounds, which were near 11% of everything screened. Unless noted, the call rests on the fitted dose curve; in most records, active means well fitted curve in the direction sought with a large enough effect; inconclusive means small, poorly fitted or top-dose-only effect, or another doubt; inactive means no such curve, though single readings can be large; an effect the other way counts as inactive or inconclusive.

Screening O=C(N/N=C/c1ccc(O)c([N+](=O)[O-])c1)C1CC1(c1ccccc1)c1ccccc1 (centres undefined) returned AMA1-RON2 inh inactive, NS1 inh inactive, Pf growth 48h inconclusive, Pf growth 96h inactive and Sm TGR block inactive.
CCN1CCCC1CNC(=O)C(=O)NC(C)C (centres undefined) was read as AMA1-RON2 inh inactive, NS1 inh inactive, Pf growth 48h inactive, Pf growth 96h inactive and Sm TGR block inactive.
Screening CCn1cc(C(=O)NCc2ccco2)c2cc(OC)c(OC)cc2c1=O returned AMA1-RON2 inh inactive, NS1 inh inactive, Pf growth 48h inactive and Sm TGR block inconclusive.
For c1ccc(-c2cnnn2-c2ccccc2)cc1 the results were AMA1-RON2 inh inactive, NS1 inh inactive, Pf growth 48h inactive, Pf growth 96h 0.83µM and Sm TGR block inactive.
Cc1cc(C)cc(OCC(=O)NC2CCCc3ccccc32)c1 (centres undefined) was read as AMA1-RON2 inh inactive, NS1 inh inactive, Pf growth 48h inconclusive, Pf growth 96h 8.28µM and Sm TGR block inactive.
For COC(=O)c1ccc(N/C=C/C(=O)c2ccccc2)cc1 the results were AMA1-RON2 inh inactive, NS1 inh inactive, Pf growth 48h inactive, Pf growth 96h 13µM and Sm TGR block inactive.
For CCOC(=O)c1ccc(NC(=O)CCS(=O)(=O)c2ccc(Br)s2)cc1 the results were AMA1-RON2 inh inactive, NS1 inh inactive, Pf growth 48h inconclusive and Sm TGR block 11.2µM.
For Clc1ccc(CC[C@H](Cn2ccnc2)Sc2c(Cl)cccc2Cl)cc1 the results were Pf growth 48h 5.7µM and Pf growth 96h 2µM.
For C[C@@H]1CN([C@H](C)CO)C(=O)CCCn2nncc2CO[C@H]1CN(C)S(=O)(=O)c1ccccc1 the results were AMA1-RON2 inh inactive.
`COc1cccc(C(=O)CN2CCC(NC(=O)NC3CCCCC3)CC2)c1` gave AMA1-RON2 inh inactive, NS1 inh inactive, Pf growth 48h inactive, Pf growth 96h 15µM and Sm TGR block inconclusive.
For COc1ccc(-c2c(-c3ccccc3OC)oc3ccccc23)cc1F the results were AMA1-RON2 inh inactive, Pf growth 48h 2.9µM, Pf growth 96h 2.6µM and Sm TGR block inactive.
O=C(CCc1nnc(Cc2ccc(-c3ccccc3)cc2)o1)NCC1CC1 was read as AMA1-RON2 inh inactive, NS1 inh inactive, Pf growth 48h inactive, Pf growth 96h inactive and Sm TGR block inactive.
For O=C(c1cc(-c2ccccc2Cl)nc2ccccc12)N1CCC1 the results were AMA1-RON2 inh inactive, Pf growth 48h inactive, Pf growth 96h inactive and Sm TGR block inactive.
Screening [N-]=[N+]=NCCN1CCN(CCc2ccccc2)CCC1=O returned AMA1-RON2 inh inactive, NS1 inh inactive, Pf growth 48h inactive, Pf growth 96h inconclusive and Sm TGR block inactive.
C#CCOCCOCCOCCNc1nc(N2CCN(C(=O)Cn3cc(CCCCN)nn3)CC2)nc(N2CCN(C(=O)Cn3cc(CC(C)O)nn3)CC2)n1 (centres undefined) was read as AMA1-RON2 inh inactive, NS1 inh inactive, Pf growth 48h inactive, Pf growth 96h inactive and Sm TGR block inactive.
Screening CCOc1ccccc1N1CCN(C(=O)CCCN2C(=O)c3cccc4cccc(c34)C2=O)CC1 returned AMA1-RON2 inh inactive, NS1 inh inactive, Pf growth 48h inconclusive, Pf growth 96h 9.3µM and Sm TGR block inactive.
For COc1cc(NC(=S)NC(=O)c2cccs2)ccc1NC(=O)C(C)C the results were AMA1-RON2 inh inactive, NS1 inh inactive, Pf growth 48h inactive, Pf growth 96h inactive and Sm TGR block 18µM.
For CCC(C)c1ccccc1N=Cc1ccc2c(c1)OCO2 (centres undefined) the results were AMA1-RON2 inh inactive, NS1 inh inactive, Pf growth 48h inactive, Pf growth 96h inactive and Sm TGR block inactive.
For CCN(CC)C(=O)c1cc(C(C)(C)C)c(O)c(C(C)(C)C)c1 the results were AMA1-RON2 inh inactive, NS1 inh inactive, Pf growth 48h inconclusive, Pf growth 96h 10µM and Sm TGR block inactive.
Screening CCNc1nc2nc3ccc(C)cn3c(=O)c2cc1C(=O)NCC1CCCO1 (centres undefined) returned AMA1-RON2 inh inconclusive, NS1 inh inactive, Pf growth 48h inactive, Pf growth 96h inactive and Sm TGR block inactive.
`Cc1ccc(NC(=S)N/N=C/c2cccn2Cc2ccccc2F)cc1` gave AMA1-RON2 inh inactive, NS1 inh inactive, Pf growth 48h 9.3µM, Pf growth 96h inconclusive and Sm TGR block inactive.
CC(C)(C)OC(=O)N1CCC(c2c(C(=O)N3CCN(C(=O)c4ccco4)CC3)cnn2-c2cccc(Cl)c2)CC1 was read as AMA1-RON2 inh inactive, NS1 inh inactive, Pf growth 48h 12µM, Pf growth 96h inactive and Sm TGR block inactive.
CCNC(=O)C1CCCN(C(=O)c2c(-c3ccccc3)noc2C)CC1 (centres undefined) was read as AMA1-RON2 inh inactive.
Screening COC(=O)c1sc(NC(=O)CSc2nnnn2C)nc1C returned AMA1-RON2 inh inactive, NS1 inh inactive, Pf growth 48h inactive, Pf growth 96h inconclusive and Sm TGR block inactive.
For COc1ccc(C(C(O)C(=O)c2c[nH]c3ccccc23)N2CCN(c3ccc(OC)cc3)CC2)cc1 (centres undefined) the results were AMA1-RON2 inh inactive, NS1 inh inactive, Pf growth 48h 13µM and Sm TGR block inactive.
Cc1ccc(C)c(C(C)NC(=O)c2ccccc2Br)c1 (centres undefined) was read as AMA1-RON2 inh inactive, NS1 inh inactive, Pf growth 48h inactive, Pf growth 96h inactive and Sm TGR block inactive.
CC(=O)c1ccc(NC(=S)NCCc2ccc(S(N)(=O)=O)cc2)cc1 was read as AMA1-RON2 inh inactive, Pf growth 48h inactive, Pf growth 96h inactive and Sm TGR block 40µM.
`COc1ccc(CNC(=O)C2CCN(C(=O)c3csc(Nc4ccc(C)cc4)n3)CC2)cc1` gave AMA1-RON2 inh inactive, NS1 inh inactive, Pf growth 48h 8.3µM, Pf growth 96h inactive and Sm TGR block inactive.
O=C(c1cc(Cl)ccc1Cl)N1CCN(c2ccccn2)CC1 was read as AMA1-RON2 inh inactive, NS1 inh inactive, Pf growth 48h inactive, Pf growth 96h inactive and Sm TGR block inactive.
Screening COc1ccc(OC)c(NC(=O)C2CCCN(S(=O)(=O)c3ccc4[nH]c(=O)ccc4c3)C2)c1 (centres undefined) returned Sm TGR block inactive.
Screening OC(CC#CCN1CCCCCC1)(c1ccccc1)C1CCCC1 (centres undefined) returned AMA1-RON2 inh inactive, NS1 inh inactive, Pf growth 48h inconclusive, Pf growth 96h 2.9µM and Sm TGR block inconclusive.
O=[N+]([O-])c1cc(-c2nc(-c3ccncc3)no2)cc([N+](=O)[O-])c1 was read as AMA1-RON2 inh inactive, NS1 inh inactive, Pf growth 48h inconclusive, Pf growth 96h 1.9µM and Sm TGR block inactive.
